Measured values: PubChem BioAssay (EPA / NIEHS)
More than one record can exist for a structure, and the calls need not agree. Active and inactive are the calls of the source. The calls were made as follows: active = hit-call score of the fitted dose curve at least 0.9, where 1 is the maximum; inactive = score below 0.9.

read-out: Monocyte Chemoattractant Protein-1 (MCP1), CCL2 (gene 6347); test: BSK_hDFCGF_MCP1: BioMAP Diversity Plus: hDFCGF Assay for Monocyte Chemoattractant Protein-1 (MCP1) Biomarker Activity (AID 2284285); conditions: primary human foreskin fibroblasts
Procedure: BSK_hDFCGF is a cell-based, multiplexed-readout assay that uses foreskin fibroblast, a human skin primary cell, with measurements taken at 24 hours after chemical dosing in a 96-well plate.BSK_hDFCGF_MCP1 is an assay component measured in the BSK_hDFCGF assay. It measures MCP-1 antibody related to regulation of gene expression using ELISA technology.Data from the assay component BSK_hDFCGF_MCP1 was analyzed at the endpoint, BSK_hDFCGF_MCP1, in the positive analysis fitting direction relative to DMSO as the negative control and baseline of activity. Using a type of binding reporter, gain or loss-of-signal activity can be used to understand protein changes. To generalize the intended target to other relatable targets, this assay endpoint is annotated to the 'cytokine' intended target family, where the subfamily is 'chemotactic factor'.
The levels of cell surface (or secreted, indicated by the prefix "s") biomarker endpoints were measured by ELISA. Overt cytotoxicity to cells in confluent adherent cultures (all systems other than the BT system) was assessed by measuring total protein levels using sulforhodamine B (SRB) staining in parallel cultures at the time of biomarker measurements, indicated as SRB endpoints. For proliferation assays for adherent cell types, individual cell types are cultured at sub-confluence and relative cell numbers quantified by SRB staining at time points optimized for each system (48 h: 3C and CASM3C systems; 72 h: BT and HDF3CGF systems; 96 h: SAg system). SRB was performed by staining cells with 0.1% SRB after fixation with 10% TCA and reading wells at 560 nm.Viability and proliferation of PBMC (T cells) was quantified by Alamar Blue reduction for the SAg and BT systems. For PBMC viability (referred to as PBMC Cytotoxicity within the assay endpoint names), cells were plated (75,000/well in a 96-well plate) and then chemical samples added for 1 h before addition of activators, SEB and TSST-1 (20 ng/mL final concentration each). Cells were incubated for 90 h. Then, Alamar Blue (20 uL/well) (Invitrogen, Cat DAL1100) was added for 6 h, and the plates were read with a fluorescence microplate reader at 546/580 nm (excitation/emission). For PBMC proliferation, cells were plated and activated as above but incubated for only 16 h prior to addition of Alamar Blue. Plates were read after 6 h.

Compound | outcome | AC50
O=S(=O)(O)CCC(F)(F)C(F)(F)C(F)(F)C(F)(F)C(F)(F)C(F)(F)F | inactive | –
C[Si](C)(C)C(F)(F)C(F)(F)C(F)(F)F | inactive | –
FC(F)(F)C(F)(F)C(F)(F)C(F)(F)C(F)(F)C(F)(F)I | inactive | 28.2 µM (active)
FC(F)(F)COC(OCC(F)(F)F)OCC(F)(F)F | inactive | –
O=C(Cl)C(F)(F)C(F)(F)C(F)(F)C(=O)Cl | inactive | –
FC(F)=C(F)C(F)(F)C(F)(F)C(F)(F)C(F)(F)C(F)(F)C(F)(F)F | inactive | –
OC(O)(C(F)C(O)(O)C(F)(F)F)C(F)(F)F | inactive | –
NCC(F)(F)C(F)(F)C(F)(F)C(F)(F)F | inactive | –
FC(F)C(F)(F)COCC1CO1 (stereo unspecified) | inactive | –
OCCC(F)(F)C(F)(F)C(F)(F)C(F)(F)F | inactive | –
